Here are results for four compounds from PubChem BioAssay.

Activity calls are given as the source filed them.

Assay [1] can be described thus: optical density shifts of acrAB sulA E. coli – strain DRC41, OD650, 48 h, E. coli filamentation inducer project, primary screen (AID 1152).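 Further: E. coli MC1000 strain DRC41 lacking acrAB efflux pump and sulA.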 The settings on record: higher = more signal, called active from +8 up or from −8 down.
Assay [2] is described as follows: probe aLefty1 binding on compound microarray – biochemical, small-molecule microarray, 635/667 nm fluorescence, primary screen (AID 1153).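 Further: score merges spot fluorescence with signal-to-noise ratio from the scanned slide images.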 The settings on record: higher = more signal.
Assay [3] can be described thus: plasmodial surface anion channel blockers, osmotic lysis – cell-based, P. falciparum Indochina, OD700, 1 h, primary screen (AID 1154). Conditions: P. falciparum Indochina infected RBC osmotic lysis, higher = more signal, called active from +8 up or from −8 down.
A short description of assay [4]: plasmodial surface anion channel blockers, osmotic lysis – cell-based, P. falciparum Indochina, OD700, 2 h, primary screen (AID 1155).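 Further: lysis reports solute entry through the parasite surface anion channel PSAC.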 The settings on record: P. falciparum Indochina infected erythrocytes, higher = more signal, called active from +8 up or from −8 down.
A short description of assay [5]: changes in parasitized red cell lysis, either direction – P. falciparum Indochina, OD700, 3 h, PSAC antagonist project, primary screen (AID 1156). Conditions: P. falciparum-infected erythrocytes, osmotic lysis, higher = more signal, called active from +8 up or from −8 down.
The nature of assay [6]: plasmodial surface anion channel blockers, osmotic lysis – cell-based, P. falciparum Indochina, OD700, 18 h, primary screen (AID 1157). Conditions: P. falciparum Indochina infected erythrocytes, osmotic lysis OD700, 18 h; higher = more signal, called active from +8 up or from −8 down.
Assay [7] can be described thus: S6 kinase pathway phospho-S6 level changes – cell-based, A549, cytoblot, luminescence, serum-stimulated, primary screen (AID 1158).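 Further: serum-stimulated A549 lung adenocarcinoma cells; signal is phosphorylated S6 detected by cytoblot immunostaining with HRP secondary.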 Conditions: 5 h, higher = more signal.
Assay [8] has as its target NADPH oxidase 2 (Homo sapiens) (UniProt P04839). The assay can be described thus: compounds shifting NOX2 Amplex Red fluorescence – cell-based, HEK293-NOX2, PMA-stimulated, NOX inhibitor project, primary screen (AID 1159). Further: test concentration not given here. The settings on record: 45 min, higher = more signal, called active from +8 up or from −8 down.
Assay [9] deals with NADPH oxidase 4 (Homo sapiens) (UniProt Q9NPH5). The assay can be described thus: compounds shifting NOX4 Amplex Red fluorescence – cell-based, HEK293-NOX4, tetracycline-induced, NOX inhibitor project, primary screen (AID 1160). The settings on record: HEK293-NOX4, Amplex Red H2O2 fluorescence, 45 min; higher = more signal, called active from +8 up or from −8 down.
NADPH oxidase 4 (Homo sapiens), sequence (Q9NPH5 whole entry, looked up): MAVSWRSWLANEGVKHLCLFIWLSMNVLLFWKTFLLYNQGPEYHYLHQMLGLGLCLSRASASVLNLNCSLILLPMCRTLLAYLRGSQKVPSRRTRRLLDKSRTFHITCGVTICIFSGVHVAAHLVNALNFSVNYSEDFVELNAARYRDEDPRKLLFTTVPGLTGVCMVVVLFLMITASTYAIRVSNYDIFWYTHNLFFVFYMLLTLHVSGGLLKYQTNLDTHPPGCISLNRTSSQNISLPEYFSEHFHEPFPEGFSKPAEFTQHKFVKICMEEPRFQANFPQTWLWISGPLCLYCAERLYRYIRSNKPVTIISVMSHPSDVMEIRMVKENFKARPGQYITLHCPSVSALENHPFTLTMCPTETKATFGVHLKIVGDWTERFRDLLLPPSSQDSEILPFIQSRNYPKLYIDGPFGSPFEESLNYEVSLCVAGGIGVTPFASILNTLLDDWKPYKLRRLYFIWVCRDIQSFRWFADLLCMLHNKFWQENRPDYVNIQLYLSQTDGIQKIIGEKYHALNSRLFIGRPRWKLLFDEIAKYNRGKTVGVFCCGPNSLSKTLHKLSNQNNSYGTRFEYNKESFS
The target of assay [10] is NADPH oxidase 5 (Homo sapiens) (UniProt Q96PH1). The assay can be described thus: compounds shifting NOX5 Amplex Red fluorescence – cell-based, HEK293-NOX5, NOX inhibitor project, primary screen (AID 1161). The settings on record: HEK293-NOX5, ionomycin, 45 min, higher = more signal.
NADPH oxidase 5 (Homo sapiens), sequence (Q96PH1 whole entry, looked up): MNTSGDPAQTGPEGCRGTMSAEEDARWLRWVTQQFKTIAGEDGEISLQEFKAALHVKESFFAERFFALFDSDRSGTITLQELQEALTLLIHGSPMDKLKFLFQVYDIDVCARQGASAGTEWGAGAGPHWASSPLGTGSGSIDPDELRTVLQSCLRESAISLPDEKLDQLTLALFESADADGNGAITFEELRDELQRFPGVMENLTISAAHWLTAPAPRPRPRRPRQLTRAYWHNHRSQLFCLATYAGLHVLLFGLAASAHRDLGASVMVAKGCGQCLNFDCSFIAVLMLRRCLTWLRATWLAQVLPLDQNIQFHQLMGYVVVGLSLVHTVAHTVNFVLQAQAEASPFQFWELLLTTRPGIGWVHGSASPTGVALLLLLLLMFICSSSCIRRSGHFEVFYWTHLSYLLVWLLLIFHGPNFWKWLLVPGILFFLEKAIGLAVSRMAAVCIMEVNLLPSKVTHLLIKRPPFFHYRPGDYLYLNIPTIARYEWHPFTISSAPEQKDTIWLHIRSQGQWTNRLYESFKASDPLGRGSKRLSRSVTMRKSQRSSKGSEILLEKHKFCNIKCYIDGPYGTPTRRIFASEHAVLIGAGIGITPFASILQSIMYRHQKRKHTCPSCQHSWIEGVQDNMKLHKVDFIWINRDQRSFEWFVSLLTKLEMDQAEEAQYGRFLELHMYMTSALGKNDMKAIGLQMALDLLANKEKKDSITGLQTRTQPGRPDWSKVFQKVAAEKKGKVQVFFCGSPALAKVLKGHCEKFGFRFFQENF
Assay [11] is described as follows: compound effects on lung adenocarcinoma cell viability – A549, calcein-AM fluorescence, 48 h, basal, profiling panel (AID 1162). Further: test concentration not given here. The settings on record: higher = more signal.
Assay [12] can be described thus: compound effects on differentiated 3T3-L1 adipocyte viability – cell-based, 3T3-L1 adipocytes, calcein-AM fluorescence, 48 h, basal, profiling panel (AID 1163). Further: test concentration not given here. Conditions: 3T3-L1 adipocytes viability, higher = more signal.
Assay [13] in a line: compound effects on hepatocellular carcinoma cell viability – HepG2, calcein-AM fluorescence, 48 h, basal, profiling panel (AID 1164). Further: test concentration not given here. The settings on record: higher = more signal.
Assay [14] in a line: compound effects on multiple myeloma cell viability – MM1S, calcein-AM fluorescence, 48 h, basal, profiling panel (AID 1165).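 Further: viability of MM1S multiple myeloma cells under basal unstimulated conditions; test concentration not given here.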 The settings on record: higher = more signal.
Assay [15] in a line: calcein-AM signal in unstimulated myeloma cells – cell-based, calcein-AM fluorescence, 48 h, PK04 Diversity Set, profiling panel (AID 1166).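 Further: cells grown under basal conditions without added stimulus; test concentration not given here.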 Conditions: RPMI8226 myeloma viability, higher = more signal.
The nature of assay [16]: JC-1 mitochondrial signal, unstimulated HepG2 cells – cell-based, JC-1 fluorescence, 24 h, 100 nL compound, profiling panel (AID 1167). Further: test concentration not given here. Conditions: HepG2 mitochondrial potential, higher = more signal.
Assay [17] can be described thus: JC-1 mitochondrial signal, unstimulated adipocytes – cell-based, JC-1 fluorescence, 3T3-L1 adipocytes, 24 h, 100 nL compound, profiling panel (AID 1168). Further: test concentration not given here. The settings on record: JC-1 mitochondrial fluorescence, higher = more signal, called active from +8 up or from −8 down.
Assay [18] can be described thus: JC-1 mitochondrial signal, unstimulated myeloma cells – cell-based, JC-1 fluorescence, RPMI8226, 24 h, 100 nL compound, profiling panel (AID 1169). Further: test concentration not given here. The settings on record: JC-1 mitochondrial potential fluorescence, higher = more signal.
Assay [19] is described as follows: JC-1 mitochondrial signal, unstimulated MM1S myeloma – cell-based, JC-1 fluorescence, 24 h, 100 nL compound, profiling panel (AID 1170). Further: test concentration not given here. Conditions: MM1S mitochondrial potential, higher = more signal.
A short description of assay [20]: resazurin metabolic signal in A549 cells – cell-based, resazurin fluorescence, 24 h, PK04 Diversity Set, profiling panel (AID 1171). Further: test concentration not given here. The settings on record: A549 viability, higher = more signal, called active from +8 up or from −8 down.

NADPH oxidase 2 (Homo sapiens), sequence (P04839 whole entry, looked up): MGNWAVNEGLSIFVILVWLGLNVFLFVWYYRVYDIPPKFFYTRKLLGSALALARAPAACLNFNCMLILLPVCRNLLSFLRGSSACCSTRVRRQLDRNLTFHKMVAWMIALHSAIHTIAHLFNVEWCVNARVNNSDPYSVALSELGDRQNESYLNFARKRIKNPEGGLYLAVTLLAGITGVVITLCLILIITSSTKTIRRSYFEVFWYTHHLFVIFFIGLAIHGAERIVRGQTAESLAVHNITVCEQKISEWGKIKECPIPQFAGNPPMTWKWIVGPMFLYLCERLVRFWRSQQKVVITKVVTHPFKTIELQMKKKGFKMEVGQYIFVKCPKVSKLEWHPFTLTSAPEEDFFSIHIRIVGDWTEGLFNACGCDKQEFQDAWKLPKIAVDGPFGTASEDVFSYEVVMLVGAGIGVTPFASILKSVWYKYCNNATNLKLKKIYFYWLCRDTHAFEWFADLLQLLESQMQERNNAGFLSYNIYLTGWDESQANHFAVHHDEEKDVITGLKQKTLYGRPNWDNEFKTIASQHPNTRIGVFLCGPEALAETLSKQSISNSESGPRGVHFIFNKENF

For the compound `COCCOC(=O)N1C(=O)[C@@]2(c3cc(C#CC4(O)CCCCCC4)ccc31)[C@H](C(N)=O)[C@H]1C(=O)O[C@H](c3ccccc3)[C@H](c3ccccc3)N1[C@@H]2c1ccccc1OCCO`, the z-score in [1] is 0.127 (inactive); in assay [3], 4.94 (inactive); in assay [4], 2.11 (inactive); in assay [5] it was 3.54 (inactive); in assay [6], 1.62 (inactive); in [7] it was 0.563. Also, the z-score in assay [8] was 2.63 (inactive); in assay [9], 0.164 (inactive); in [10], 0.38; in assay [11] it was -1.86; in [12], 0.73; in assay [13], -4.88. For the same compound, the z-score in assay [14] is -3.42; in [15] it was -4.59; in assay [16], -2.32; in assay [17], 1.57 (inactive); in assay [18], -1.17; in [19], -1.7. Besides, the z-score in assay [20] is -2.63 (inactive). For the same compound, in [2], the composite z-score was -1.03.

In the case of `NC(=O)NCC#Cc1ccc2c(c1)[C@]1(C(=O)N2)[C@H](c2ccc(O)cc2)N2[C@H](c3ccccc3)[C@H](c3ccccc3)OC(=O)[C@H]2[C@@H]1C(=O)Nc1nc2ccccc2s1`, the z-score in assay [1] was 0.589 (inactive); in assay [3] it was 3.28 (inactive); in [4] it was 2.86 (inactive); in assay [5], 0.904 (inactive); in [6] it was 2.09 (inactive); in assay [7] it was 0.0298. Besides, the z-score in assay [8] was 0.0666 (inactive); in [9] it was -1.01 (inactive); in assay [10] it was 0.17; in assay [11], 0.421; in assay [12] it was 1.17; in assay [13], 0.157. Further, the z-score was -0.168 in assay [14]; 0.496 in assay [15]; -3.24 in assay [16]; 0.352 (inactive) in [17]; -1.16 in assay [18]; -2.12 in assay [19]. For the same compound, in assay [20], the z-score was 0.754 (inactive). In [2], this compound had a composite z-score of 0.127.

`COCCOC(=O)N1C(=O)[C@@]2(c3cc(C#Cc4ccc(OC)cc4)ccc31)[C@H](C(=O)N1CCN(c3ncccn3)CC1)[C@H]1C(=O)O[C@H](c3ccccc3)[C@H](c3ccccc3)N1[C@@H]2c1ccccc1OCCO`: the z-score was 0.0325 (inactive) in assay [1]; 2.79 (inactive) in assay [3]; 2.29 (inactive) in assay [4]; 0.641 (inactive) in assay [5]; 1.07 (inactive) in [6]; -0.43 in assay [7]. The z-score is 0.405 (inactive) in [8]; 0.152 (inactive) in assay [9]; 1.06 in assay [10]; -0.457 in assay [11]; 0.0076 in assay [12]; 0.149 in assay [13]. Moreover, the z-score in assay [14] was 0.325; in assay [15], 0.204; in [16] it was 0.57; in assay [17], 2.03 (inactive); in [18], -0.403; in [19] it was -1.41. Further, the z-score in [20] is -0.785 (inactive). In [2], this compound registered a composite z-score of 0.406.

Take `COC(=O)C1(Cc2ccccc2)C=C2C(=C(c3ccccc3)C(=O)C2C)CN1` (stereo not given): the z-score in assay [1] was -1.38 (inactive); in assay [3] it was 2.11 (inactive); in assay [4] it was -0.0273 (inactive); in assay [5] it was 0.423 (inactive); in assay [6], 0.298 (inactive); in [7], 0.208. Besides, the z-score was -0.66 (inactive) in [8]; -3.74 (inactive) in [9]; -3.29 in assay [10]; -0.874 in assay [11]; 0.24 in [12]; -0.515 in assay [13]. Further, the z-score was -0.451 in assay [14]; -0.91 in [15]; -0.832 in assay [16]; -1.12 (inactive) in assay [17]; 0.213 in [18]; -0.291 in assay [19]. Besides, the z-score in [20] was -0.358 (inactive). For the same compound, the composite z-score in assay [2] amounted to 1.23.
